Results published in PubChem BioAssay AID2315 (National Center for Advancing Translational Sciences (NCATS), 2010).
Out of some 290,000 compounds screened, about 27,000 (9.3%) were called active. No stated cut-off is given here; in the data, active means inhibition mostly above about 28% (no sharp cut-off); inactive means mostly below about 43%. Only a selection was taken, and actives are over-represented in it overall.

Experiment: A qHTS for Small Molecule Inhibitors of Shiga Toxin; further: 0% is about no effect
Settings: Vero cells, Shiga toxin protein synthesis inhibition reporter; at 38.7 µM, stronger effect = higher value

Structure (SMILES) | inhibition
O=C(Nc1ccc(-c2csc(Nc3cccc(C(F)(F)F)c3)n2)cc1)c1cccc(C(F)(F)F)c1 | -5.94% (inactive)
O=C(Nc1nnc(SCc2ccc(Cl)cc2Cl)s1)C1COc2ccccc2O1 (configuration not stated) | -4.34% (inactive)
O=C(O)c1ccccc1NC(=O)c1ccccc1-c1ccccc1C(=O)O | -1.49% (inactive)
O=C(c1cc(-c2cccc(O)c2)on1)N1CCc2ccccc2C1 | 35.6% (active)
COc1ccccc1N1CCN(C(=O)c2ccc(NC3=NC4CS(=O)(=O)CC4S3)cc2)CC1 (configuration not stated) | -1.81% (inactive)
COc1cc(/C=C/C(=O)O)cc(S(=O)(=O)Nc2ccccc2C(=O)NCCc2ccccc2)c1OC | 55.3% (inactive)
COc1ccc(/C=C(\C#N)C(=O)ONC2=NCCCCC2)cc1 | 20.9% (inactive)
O=C(N/C(=C\c1ccc([N+](=O)[O-])cc1)C(=O)N1CCOCC1)c1cccc(Br)c1 | -35.2% (inactive)
Cc1cccc(C(=O)Nc2nnc(Cc3c[nH]c4ccccc34)s2)c1 | -6.89% (inactive)
Nc1nnnn1/N=C/c1cccc(Br)c1 | 18.9% (inactive)
Cc1[nH]c2ccccc2c1C(=O)COC(=O)c1c(-c2ccccc2)noc1C | -2.62% (inactive)
CCOC(=O)c1ccccc1CN1C(=O)c2ccccc2S1(=O)=O | -3.65% (inactive)
Nc1nonc1-n1nnc(C(=O)N/N=C/c2ccc(Cl)cc2)c1-c1ccc2c(c1)OCO2 | -3.05% (inactive)
O=C(CN1CCN(S(=O)(=O)/C=C/c2ccccc2)CC1)Nc1ccc(N2CCOCC2)cc1 | -7.43% (inactive)
COCCNC(=O)c1ccc2nc(Cc3ccc(OC)c(OC)c3)oc2c1 | 30.7% (active)
Cc1cccc(C(=O)N2CCC(c3nc4ccccc4s3)CC2)c1 | -12.1% (inactive)
COc1ccc(C(=O)C2CCCN(S(=O)(=O)c3cccc(C)c3)C2)c(C)c1 (configuration not stated) | -2.5% (inactive)
C=CCNC(=S)N/N=C/c1ccc(OCc2ccccc2)cc1 | -15.4% (inactive)
O=C(CCC1CCCN(C(=O)c2ccc(F)c(F)c2)C1)N1CCN(c2ccccn2)CC1 (configuration not stated) | -25.9% (inactive)
CC1=C(C(=O)Nc2ccccc2)SCCO1 | 52.1% (active)
COC(=O)C(C)n1cnc2c(nnn2-c2ccc(F)cc2)c1=O (configuration not stated) | 8.93% (inactive)

Structure (SMILES) | inhibition
O=C(NCC1CCCO1)c1ccc2ccccc2n1 (configuration not stated) | 69.8% (active)
CCc1cccc(C)c1NS(=O)(=O)c1cc(Br)cnc1N | -8.52% (inactive)
O=C(Cc1nc2ccccc2[nH]c1=O)c1ccc(Cl)cc1 | 66.3% (active)
COc1ccc(Cl)cc1NC(=O)CCS(=O)(=O)c1ccc(Br)cc1 | -3.47% (inactive)
Cc1ccccc1NC(=O)CSc1ccc2nnc(-c3ccccn3)n2n1 | 15.7% (inactive)
Cc1ccc(OCC(=O)c2cc(C)n(Cc3ccco3)c2C)c([N+](=O)[O-])n1 | 50.3% (active)
CC(=O)c1cc(-c2ccccc2)n(CCC(=O)NC2CCCCCC2)c1C | 10.9% (inactive)
COC(=O)c1ccccc1NC(=O)Cc1ccccc1OC | 0.83% (inactive)
Cc1cc(=O)[nH]c2nnnn12 | -3.63% (inactive)
CCOc1ccccc1N1C(=O)CC(Sc2nccc(C)n2)C1=O (configuration not stated) | 10.8% (inactive)
Cc1cccc(C(=O)Nc2ccccc2N2CCN(c3ccc(F)cc3)CC2)c1 | -3.83% (inactive)
COC(=O)N/N=C/c1ccc(-c2ccc(Cl)c(Cl)c2)o1 | 59.7% (active)
C/C(=N\Nc1nc2ccccc2[nH]1)c1cccs1 | 97.5% (active)
N#C[C@]1(S(=O)(=O)c2ccccc2)C[C@@H]2ON=C(c3cccc(Br)c3)[C@@H]2C1 | -6.42% (inactive)
O=c1c2cc(-c3ccccc3)sc2nc2n1N=C(c1cccs1)CS2 | 100% (active)
CCOc1ccc2cc(C#N)c(SCC(=O)OC)nc2c1 | 135% (active)
Cc1cc(NC(=O)COc2ccc(Cl)cc2Cl)n(CCC#N)n1 | 87.8% (inactive)
COCCCNS(=O)(=O)c1cccc(S(=O)(=O)c2cccc(S(=O)(=O)NCCCOC)c2)c1 | -4.92% (inactive)
Cc1cccc(-n2c(O)c(C=Nc3ccccc3N)c(=O)[nH]c2=O)c1 | 57% (active)
O=C(CSC(=S)N1CCOCC1)c1ccccc1 | 67.5% (active)
O=C(COc1ccc(Cl)cc1)NCCSc1ccccc1 | -8.84% (inactive)

Structure (SMILES) | inhibition
CCCn1nc(NC(=O)C(C)C)c2cc3cc(OC)ccc3nc21 | 40.5% (inactive)
O=C(N/N=C/c1ccccn1)C12CC3CC(CC(C3)C1)C2 | 0% (active)
Cc1ccnc(NC(=O)C(C)N2C(=O)c3ccccc3C2=O)c1 (configuration not stated) | 16.9% (inactive)
CCOc1cccc(/C=N/NC(=S)NCCN2CCOCC2)c1O | 22.8% (inactive)
COc1ccc(NC(=O)CCNC(=O)Cn2cnc3sc4c(c3c2=O)CCCC4)cc1OC | 7.2% (inactive)
Cc1ccc(-n2c(-c3ccc(Cl)cc3)n[nH]c2=S)cc1 | 4% (inactive)
COc1ccc(-c2cc(=O)oc3cc(OCC(=O)N(C)C4CCS(=O)(=O)C4)ccc23)cc1 (configuration not stated) | -5.59% (inactive)
CCOc1ccccc1NC(=O)COc1ccc(S(=O)(=O)N2CCCC2)cc1 | 14.6% (inactive)
CN(C)c1ccc(/C=N/NC(=O)c2ccc(Cn3cc(Br)cn3)o2)cc1 | 73.5% (active)
Cc1ccnc(NC(=O)CCC(=O)N(CC(=O)NCc2ccccc2)Cc2ccco2)c1 | -4.34% (inactive)
Cc1ccccc1N1CC(c2nc3ccccc3[nH]2)CC1=O (configuration not stated) | -11.9% (inactive)
CCCCOc1ccc(CSC(=N)N)cc1[N+](=O)[O-] | -5.85% (inactive)
CCc1nnc(NC(=O)CSCc2cc(=O)n3cc(C)sc3n2)s1 | 9.5% (inactive)
Cc1ccccc1N(C(=O)CNC(=O)c1cccs1)C(C(=O)NC1CCCC1)c1ccncc1 (configuration not stated) | 10.5% (inactive)
COc1ccc(C2CC(c3ccccc3)=NN2C(=O)COC(=O)COc2ccccc2)cc1 (configuration not stated) | 30.8% (inactive)
CCOc1ccc(NC(=O)CN2CCN(CC(=O)Nc3ccc(OC)cc3)CC2)cc1 | -3.78% (inactive)
CCOc1ccccc1CNS(=O)(=O)c1cc(-c2cc(C)no2)ccc1C | -5.31% (inactive)
CCOC(=O)C1CCN(Cc2nnc(-c3cccc(Br)c3)o2)CC1 | -4.47% (inactive)
Cn1nccc1C(=O)NC1CCCc2c1cnn2-c1ccc(F)cc1F (configuration not stated) | 10.4% (inactive)
CCOc1ccc2nc(/N=C/c3nc(-c4ccccc4)oc3O)sc2c1 | -1.97% (inactive)
